# Reference: PubChem BioAssay AID1159580 (chemical genetic matrix, 2015)
# Hit rate of the full screen: of about 5,500 compounds, about 2,000 (36%) were called active. Inconclusive results (about 18%) are left out. Some of the results follow. Values without a mark were called inactive. Cut-off read from the data, not from the text of the source: active = normalized growth mostly below about 0.91 (no sharp cut-off); inconclusive = no clear call, values can overlap the other calls; inactive = mostly above about 0.92.
# Test: chemical genetic growth profiling, strain panel (AID 1159580);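 note: tested at 20 µM; growth read once vehicle control cultures reached saturation at 30 °C; 1 = growth at the plate median or of vehicle wells; lower values mean less growth of the strain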
# Settings: growth OD
# [1] = S. cerevisiae deletion strains, locus YCL061C, strain MRC1, active compounds read low
# [2] = S. cerevisiae deletion strains, locus YHR030C, strain SLT2, active compounds read low
# [3] = S. cerevisiae deletion strains, locus YJL187C, strain SWE1, active compounds read low
smiles,measurement,setting,value
COc1cc(/C=C2\NC(=O)NC2=O)ccc1O,normalized growth,"S. cerevisiae deletion strains, locus YAL013W, strain DEP1, active compounds read low",1
same,normalized growth,"S. cerevisiae deletion strains, locus YBR229C, strain ROT2, active compounds read low",0.965
same,normalized growth,[1],1
same,normalized growth,"S. cerevisiae deletion strains, locus YDL101C, strain DUN1, active compounds read low",0.982
same,normalized growth,"S. cerevisiae deletion strains, locus YDR150W, strain NUM1, active compounds read low",0.963
same,normalized growth,"S. cerevisiae deletion strains, locus YEL061C, strain CIN8, active compounds read low",0.956
same,normalized growth,"S. cerevisiae deletion strains, locus YGR078C, strain PAC10, active compounds read low",0.977
same,normalized growth,[2],0.873
same,normalized growth,"S. cerevisiae deletion strains, locus YHR087W, strain rtc3, active compounds read low",1.04
same,normalized growth,[3],0.982
same,normalized growth,"S. cerevisiae deletion strains, locus YJR043C, strain POL32, active compounds read low",0.997
same,normalized growth,"S. cerevisiae deletion strains, locus YJR075W, strain HOC1, active compounds read low",0.976
same,normalized growth,"S. cerevisiae deletion strains, locus YKL190W, strain CNB1, active compounds read low",0.986
same,normalized growth,"S. cerevisiae deletion strains, locus YLR039C, strain RIC1, active compounds read low",0.918
same,normalized growth,"S. cerevisiae deletion strains, locus YLR058C, strain SHM2 (second series), active compounds read low",0.98
same,normalized growth,"S. cerevisiae deletion strains, locus YLR085C, strain ARP6, active compounds read low",0.941
same,normalized growth,"S. cerevisiae deletion strains, locus YLR262C, strain YPT6, active compounds read low",0.945
same,normalized growth,"S. cerevisiae deletion strains, locus YML094W, strain GIM5, active compounds read low",0.989
same,normalized growth,"S. cerevisiae deletion strains, locus YMR219W, strain ESC1, active compounds read low",0.974
same,normalized growth,"S. cerevisiae deletion strains, locus YMR263W, strain SAP30, active compounds read low",0.998
same,normalized growth,"S. cerevisiae deletion strains, locus YMR307W, strain GAS1, active compounds read low",1.07
same,normalized growth,"S. cerevisiae deletion strains, locus YNL128W, strain TEP1, active compounds read low",0.993
same,normalized growth,"S. cerevisiae deletion strains, locus YNL153C, strain GIM3, active compounds read low",0.98
same,normalized growth,"S. cerevisiae deletion strains, locus YNL298W, strain CLA4 (second series), active compounds read low",0.968
same,normalized growth,"S. cerevisiae deletion strains, locus YNL322C, strain KRE1, active compounds read low",0.996
same,normalized growth,"S. cerevisiae deletion strains, locus YNR030W, strain Alg12, active compounds read low",1.01
same,normalized growth,"S. cerevisiae deletion strains, locus YPL055C, strain LGE1, active compounds read low",0.999
same,normalized growth,"S. cerevisiae deletion strains, locus YPL241C, strain CIN2, active compounds read low",0.975
same,normalized growth,"S. cerevisiae deletion strains, locus YPR135W, strain CTF4, active compounds read low",0.945
same,normalized growth,"S. cerevisiae strains, strain wild type, active compounds read low",0.948
COc1cc(O)c(C(=O)/C=C/c2ccc(O)c(OC)c2)c(OC)c1,normalized growth,"S. cerevisiae deletion strains, locus YAL021C, strain ccr4, active compounds read low",0.948
same,normalized growth,"S. cerevisiae deletion strains, locus YAL026C, strain drs2, active compounds read low",0.896 (active)
same,normalized growth,"S. cerevisiae deletion strains, locus YAL030W, strain snc1, active compounds read low",0.972
same,normalized growth,"S. cerevisiae deletion strains, locus YBL061C, strain skt5, active compounds read low",0.983
same,normalized growth,"S. cerevisiae deletion strains, locus YBR009C, strain hhf1, active compounds read low",0.948
same,normalized growth,"S. cerevisiae deletion strains, locus YBR023C, strain chs3, active compounds read low",0.979
same,normalized growth,"S. cerevisiae deletion strains, locus YBR171W, strain sec66, active compounds read low",0.971
same,normalized growth,"S. cerevisiae deletion strains, locus YBR231C, strain swc5, active compounds read low",0.951
same,normalized growth,"S. cerevisiae deletion strains, locus YBR279W, strain paf1, active compounds read low",0.989
same,normalized growth,"S. cerevisiae deletion strains, locus YCL011C, strain gbp2, active compounds read low",0.947
same,normalized growth,"S. cerevisiae deletion strains, locus YCL016C, strain dcc1, active compounds read low",0.981
same,normalized growth,[1],0.984
same,normalized growth,"S. cerevisiae deletion strains, locus YCL069W, strain vba3, active compounds read low",0.972
same,normalized growth,"S. cerevisiae deletion strains, locus YCR088W, strain abp1, active compounds read low",0.976
same,normalized growth,"S. cerevisiae deletion strains, locus YDL005C, strain med2, active compounds read low",0.976
same,normalized growth,"S. cerevisiae deletion strains, locus YDL040C, strain nat1, active compounds read low",0.975
same,normalized growth,"S. cerevisiae deletion strains, locus YDR001C, strain nth1, active compounds read low",0.98
same,normalized growth,"S. cerevisiae deletion strains, locus YDR069C, strain doa4, active compounds read low",0.907
same,normalized growth,"S. cerevisiae deletion strains, locus YDR137W, strain rgp1, active compounds read low",0.947
same,normalized growth,"S. cerevisiae deletion strains, locus YDR159W, strain sac3, active compounds read low",0.941
same,normalized growth,"S. cerevisiae deletion strains, locus YDR195W, strain ref2",0.972
same,normalized growth,"S. cerevisiae deletion strains, locus YDR297W, strain sur2, active compounds read low",0.975
same,normalized growth,"S. cerevisiae deletion strains, locus YDR334W, strain swr1, active compounds read low",0.936
same,normalized growth,"S. cerevisiae deletion strains, locus YDR335W, strain msn5, active compounds read low",0.973
same,normalized growth,"S. cerevisiae deletion strains, locus YDR392W, strain spt3, active compounds read low",0.532 (active)
same,normalized growth,"S. cerevisiae deletion strains, locus YEL003W, strain gim4, active compounds read low",0.82 (active)
same,normalized growth,"S. cerevisiae deletion strains, locus YEL037C, strain rad23, active compounds read low",0.949
same,normalized growth,"S. cerevisiae deletion strains, locus YEL061C, strain CIN8 (second series), active compounds read low",0.977
same,normalized growth,"S. cerevisiae deletion strains, locus YER015W, strain faa2, active compounds read low",0.973
same,normalized growth,"S. cerevisiae deletion strains, locus YER016W, strain bim1, active compounds read low",0.981
same,normalized growth,"S. cerevisiae deletion strains, locus YER111C, strain swi4, active compounds read low",0.965
same,normalized growth,"S. cerevisiae deletion strains, locus YER155C, strain BEM2 (second series), active compounds read low",0.83 (active)
same,normalized growth,"S. cerevisiae deletion strains, locus YFR010W, strain ubp6, active compounds read low",0.899 (active)
same,normalized growth,"S. cerevisiae deletion strains, locus YGL167C, strain pmr1, active compounds read low",0.975
same,normalized growth,"S. cerevisiae deletion strains, locus YGL173C, strain kem1, active compounds read low",0.962
same,normalized growth,"S. cerevisiae deletion strains, locus YGL227W, strain vid30, active compounds read low",0.987
same,normalized growth,"S. cerevisiae deletion strains, locus YGL240W, strain doc1, active compounds read low",0.928
same,normalized growth,"S. cerevisiae deletion strains, locus YGL253W, strain hxk2, active compounds read low",0.877 (active)
same,normalized growth,"S. cerevisiae deletion strains, locus YHR013C, strain ard1, active compounds read low",0.902
same,normalized growth,"S. cerevisiae deletion strains, locus YHR027C, strain rpn1, active compounds read low",0.965
same,normalized growth,[2],0.96
same,normalized growth,"S. cerevisiae deletion strains, locus YHR079C, strain IRE1, active compounds read low",0.973
same,normalized growth,"S. cerevisiae deletion strains, locus YHR142W, strain chs7, active compounds read low",0.923
same,normalized growth,"S. cerevisiae deletion strains, locus YJL092W, strain hpr5, active compounds read low",0.961
same,normalized growth,"S. cerevisiae deletion strains, locus YJL095W, strain BCK1 (second series), active compounds read low",0.979
same,normalized growth,"S. cerevisiae deletion strains, locus YJL095W, strain BCK1, active compounds read low",0.982
same,normalized growth,"S. cerevisiae deletion strains, locus YJL115W, strain asf1, active compounds read low",0.969
same,normalized growth,"S. cerevisiae deletion strains, locus YJL129C, strain trk1, active compounds read low",0.965
same,normalized growth,"S. cerevisiae deletion strains, locus YJL154C, strain vps35, active compounds read low",0.987
same,normalized growth,"S. cerevisiae deletion strains, locus YJL164C, strain tpk1, active compounds read low",0.889 (active)
same,normalized growth,"S. cerevisiae deletion strains, locus YJL166W, strain qcr8, active compounds read low",0.94
same,normalized growth,[3],0.979
same,normalized growth,"S. cerevisiae deletion strains, locus YJR066W, strain TOR1, active compounds read low",0.926
same,normalized growth,"S. cerevisiae deletion strains, locus YKL160W, strain elf1, active compounds read low",0.968
same,normalized growth,"S. cerevisiae deletion strains, locus YKR026C, strain gcn3, active compounds read low",0.977
same,normalized growth,"S. cerevisiae deletion strains, locus YKR091W, strain srl3, active compounds read low",0.985
same,normalized growth,"S. cerevisiae deletion strains, locus YLL001W, strain dnm1, active compounds read low",0.984
same,normalized growth,"S. cerevisiae deletion strains, locus YLL026W, active compounds read low",0.972
same,normalized growth,"S. cerevisiae deletion strains, locus YLL041C, strain sdh2, active compounds read low",0.961
same,normalized growth,"S. cerevisiae deletion strains, locus YLR027C, strain aat2, active compounds read low",0.928
same,normalized growth,"S. cerevisiae deletion strains, locus YLR113W, strain HOG1, active compounds read low",0.967
same,normalized growth,"S. cerevisiae deletion strains, locus YLR221C, strain rsa3, active compounds read low",0.908
same,normalized growth,"S. cerevisiae deletion strains, locus YLR258W, strain gsy2, active compounds read low",0.961
same,normalized growth,"S. cerevisiae deletion strains, locus YLR262C, strain YPT6 (second series), active compounds read low",0.884
same,normalized growth,"S. cerevisiae deletion strains, locus YLR320W, strain mms22, active compounds read low",0.947
same,normalized growth,"S. cerevisiae deletion strains, locus YLR342W, strain FKS1, active compounds read low",0.961
same,normalized growth,"S. cerevisiae deletion strains, locus YLR357W, strain rsc2, active compounds read low",0.983
same,normalized growth,"S. cerevisiae deletion strains, locus YLR370C, strain arc18, active compounds read low",0.977
same,normalized growth,"S. cerevisiae deletion strains, locus YLR384C, strain iki3, active compounds read low",0.992
same,normalized growth,"S. cerevisiae deletion strains, locus YML120C, strain ndi1, active compounds read low",0.975
same,normalized growth,"S. cerevisiae deletion strains, locus YMR058W, strain fet3, active compounds read low",0.812 (active)
same,normalized growth,"S. cerevisiae deletion strains, locus YMR125W, strain sto1, active compounds read low",0.899
same,normalized growth,"S. cerevisiae deletion strains, locus YMR129W, active compounds read low",0.981
same,normalized growth,"S. cerevisiae deletion strains, locus YMR205C, strain PFK2, active compounds read low",0.988
same,normalized growth,"S. cerevisiae deletion strains, locus YMR231W, strain pep5, active compounds read low",0.942
same,normalized growth,"S. cerevisiae deletion strains, locus YNL071W, strain lat1, active compounds read low",0.877 (active)
same,normalized growth,"S. cerevisiae deletion strains, locus YNL183C, strain NPR1, active compounds read low",0.955
same,normalized growth,"S. cerevisiae deletion strains, locus YNL209W, strain ssb2, active compounds read low",0.986
same,normalized growth,"S. cerevisiae deletion strains, locus YNL248C, strain rpa49, active compounds read low",0.906
same,normalized growth,"S. cerevisiae deletion strains, locus YNL322C, strain KRE1 (second series), active compounds read low",0.985
same,normalized growth,"S. cerevisiae deletion strains, locus YNR049C, strain mso1, active compounds read low",0.977
same,normalized growth,"S. cerevisiae deletion strains, locus YOR001W, strain rrp6, active compounds read low",0.922
same,normalized growth,"S. cerevisiae deletion strains, locus YOR070C, strain gyp1, active compounds read low",0.962
same,normalized growth,"S. cerevisiae deletion strains, locus YOR080W, strain dia2, active compounds read low",0.986
same,normalized growth,"S. cerevisiae deletion strains, locus YOR083W, strain WHI5, active compounds read low",0.98
same,normalized growth,"S. cerevisiae deletion strains, locus YOR106W, strain vam3, active compounds read low",0.896
same,normalized growth,"S. cerevisiae deletion strains, locus YOR231W, strain MKK1, active compounds read low",0.967
same,normalized growth,"S. cerevisiae deletion strains, locus YOR265W, strain rbl2, active compounds read low",0.965
same,normalized growth,"S. cerevisiae deletion strains, locus YOR270C, strain vph1, active compounds read low",0.845
same,normalized growth,"S. cerevisiae deletion strains, locus YOR290C, strain snf2, active compounds read low",0.939
same,normalized growth,"S. cerevisiae deletion strains, locus YPL051W, strain arl3, active compounds read low",0.928
same,normalized growth,"S. cerevisiae deletion strains, locus YPL078C, strain atp4, active compounds read low",0.972
same,normalized growth,"S. cerevisiae deletion strains, locus YPL106C, strain sse1, active compounds read low",0.911
same,normalized growth,"S. cerevisiae deletion strains, locus YPL240C, strain hsp82, active compounds read low",0.976
same,normalized growth,"S. cerevisiae deletion strains, locus YPL256C, strain CLN2, active compounds read low",0.928
